Measurements published in PubChem BioAssay (NCATS).
Inconclusive results are not listed. Activity calls are given as the source filed them. Unless noted, calls come from the whole dose curve; as a rule, active = well fitted activation curve with a large enough effect in the main read-out, with a control signal flat (not every such curve was filed as active); inconclusive = small, poorly fitted or top-dose-only effect, or effect the other way, or a change in a side signal; inactive = flat fitted curve, though single readings scatter.

Test system: not listed separately
Assay: Cell Viability - Renal Proximal Tubule (AID 545; active = well fitted curve in the direction sought with a large enough effect; an effect the other way counts as inactive or inconclusive; note: nearly all actives have a fitted effect of over 40% in size)
Conditions: renal proximal tubule cells viability, primary cells of rat origin; series mostly up to 91.7 µM; activity change, negative = cytotoxicity: at the top concentration
Summary of the method: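 Rat renal proximal tubule primary cells, 1000/well, exposed to compounds for 40 hr at 37 °C in complete medium; cellular ATP read by CellTiter-Glo luminescence. AC50 from concentration-response fitted with standard Hill equation.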

SMILES | activity change, negative = cytotoxicity
Cc1occc(=O)c1O | 5.19% (inactive)
CC1=CC(=O)CC(C)(C)C1(O)/C=C/C(C)=C\C(=O)O (stereo not drawn) | 3.47% (inactive)
COS(C)(=O)=O | 6.49% (inactive)

Test system: not listed separately
Assay: Cell Viability - Mesenchymal (AID 546; active = well fitted curve in the direction sought with a large enough effect; an effect the other way counts as inactive or inconclusive;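 note: cells exposed to compound for 40 hours before reading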)
Conditions: mesenchymal cells viability, qHTS; series mostly up to 91.7 µM; activity change, negative = cytotoxicity: at the top concentration
Summary of the method: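 AC50 values reflect the drop in intracellular ATP in a human kidney mesenchymal line derived from normal glomeruli. Treatment lasts 40 hr at 37 °C in complete medium, and the signal comes from CellTiter-Glo luminescence.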

SMILES | activity change, negative = cytotoxicity
Cc1occc(=O)c1O | 13.7% (inactive)
CC1=CC(=O)CC(C)(C)C1(O)/C=C/C(C)=C\C(=O)O (stereo not drawn) | 5.97% (inactive)
COS(C)(=O)=O | 4.12% (inactive)

Target: 3',5'-cyclic-AMP phosphodiesterase 4B (Homo sapiens) (UniProt Q07343)
Sequence (Q07343 whole entry, looked up): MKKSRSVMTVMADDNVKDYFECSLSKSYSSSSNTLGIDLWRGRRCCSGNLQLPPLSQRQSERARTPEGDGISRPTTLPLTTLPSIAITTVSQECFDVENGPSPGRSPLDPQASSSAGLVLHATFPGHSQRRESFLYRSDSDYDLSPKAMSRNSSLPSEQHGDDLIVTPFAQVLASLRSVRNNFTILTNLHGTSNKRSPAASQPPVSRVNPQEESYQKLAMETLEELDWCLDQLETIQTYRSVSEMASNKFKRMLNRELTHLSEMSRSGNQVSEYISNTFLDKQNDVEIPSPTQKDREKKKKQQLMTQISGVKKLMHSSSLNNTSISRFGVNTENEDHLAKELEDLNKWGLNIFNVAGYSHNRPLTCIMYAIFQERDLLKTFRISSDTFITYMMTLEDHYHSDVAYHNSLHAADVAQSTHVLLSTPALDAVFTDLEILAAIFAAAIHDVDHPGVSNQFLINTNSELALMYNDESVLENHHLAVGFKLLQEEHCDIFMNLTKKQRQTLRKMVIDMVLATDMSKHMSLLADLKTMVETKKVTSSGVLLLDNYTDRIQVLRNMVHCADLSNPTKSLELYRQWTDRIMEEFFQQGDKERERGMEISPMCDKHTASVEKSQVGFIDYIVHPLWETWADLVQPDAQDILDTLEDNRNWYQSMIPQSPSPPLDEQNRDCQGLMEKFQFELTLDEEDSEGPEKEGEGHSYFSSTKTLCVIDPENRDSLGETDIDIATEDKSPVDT
Assay: qHTS Assay for Inhibitors of PDE-IV (AID 607); note: % of control where 0% means no effect
Conditions: HEK293 ACTOne CNG channel cells, membrane potential fluorescence; series mostly up to 22.9 µM; activation (PDE inhibition): at the top concentration
Summary of the method: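 Live HEK293 cells with a modified cyclic nucleotide-gated (CNG) channel report intracellular cAMP via membrane-potential dye fluorescence (ex 535/em 590 nm). Endogenous PDE-IV was targeted. Compounds were tested at up to 22.9 uM final; RO 20-1724 100 uM served as control.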

SMILES | Potency | activation (PDE inhibition)
CN1CCCC[C@@H]1CCN1c2ccccc2Sc2ccc(S(C)=O)cc21 (stereo partly drawn) | inactive | –
CN(Cc1ccco1)c1ccnc(-c2cccc(NS(C)(=O)=O)c2)n1 | – | 20.7% (inactive)
COc1cccc(Nc2ncc3nc(C)c(=O)n(CCC#N)c3n2)c1 | – | 4.72% (inactive)
Cn1cccc1C(=O)N1CCC2(CC1)CN(Cc1cc(C(F)(F)F)cc(C(F)(F)F)c1)C2 | – | 13.3% (inactive)
COc1ccc2[nH]cc(CCNc3ncnc4ccc(-c5ccc(C(=O)N(C)C)cc5)cc34)c2c1 | – | 8.42% (inactive)
COc1ccc2[nH]cc(CCNc3cc(-c4ccoc4)ncn3)c2c1 | – | 5.93% (inactive)
CNc1nc(-c2ccccc2OC)nc2ccccc12 | – | -3.83% (inactive)
CC(=O)N1CCC2(CC1)CCN(c1ccncc1)CC2 | – | 18.9% (inactive)
COCC(=O)N1CCC2(CCN(Cc3ccncc3)CC2)CC1 | – | 9.64% (inactive)
CNc1ncnc2ccc(-c3ccccc3OC)cc12 | – | 11.9% (inactive)
N#CCCn1c(=O)cnc2cnc(N3CCNCC3)nc21 | – | -2.79% (inactive)
CC(C)NC(=O)N1CCC2(CC1)CCN(C(=O)c1cnccn1)CC2 | – | -2.39% (inactive)
COc1ccc2[nH]cc(CCNc3ncnc4ccc(-c5ccccc5CN(C)C)cc34)c2c1 | – | 6.75% (inactive)
CN(C)c1ccc(-c2cc(NCc3cccnc3)ncn2)cc1 | – | -6.66% (inactive)
COc1ccc2[nH]cc(CCNc3ncncc3-c3ccccc3CN(C)C)c2c1 | – | 7.44% (inactive)
COc1ccccc1CNc1ccnc(-c2ccccc2C(F)(F)F)n1 | – | 26% (inactive)
COc1ccccc1-c1nc(NCc2cnc(C)cn2)c2ccccc2n1 | – | 1.44% (inactive)
COc1ncc2nc(-c3ccc(Cl)cc3)c(=O)n(-c3ccccc3)c2n1 | – | -12.3% (inactive)
COCCNc1ncnc2ccc(-c3ccccc3CN(C)C)cc12 | – | 16.3% (inactive)
COc1ccc(C(=O)N2CCC3(CCN(C(=O)Nc4cccc(F)c4)CC3)CC2)cc1 | – | 8.57% (inactive)
CN1[C@@H]2CC[C@H]1CC(OC(=O)[C@@H](O)c1ccccc1)C2 (stereo partly drawn) | inactive | –

Test system: not listed separately
Assay: Cellular Toxicity (caspase-3) HepG2 (AID 654; active = well fitted curve in the direction sought with a large enough effect; an effect the other way counts as inactive or inconclusive;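 note: cells exposed to compound for 16 hours before reading; 0% = DMSO alone and 100% = caspase signal from 100 µM tamoxifen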)
Conditions: HepG2 caspase-3 activation, luminescence, 0% = DMSO only, 100% = tamoxifen; series mostly up to 92.2 µM; caspase-3 activation: at the top concentration
Summary of the method: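 Cells plated 5 hr at 37 °C, compound added, incubated 16 hr at 37 °C. Caspase-Glo 3/7 reagent followed, 20 min at room temperature, then luminescence read. Activation scored as signal increase; AC50 from Hill fit.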

SMILES | caspase-3 activation
Cc1occc(=O)c1O | 0.0811% (inactive)
CC1=CC(=O)CC(C)(C)C1(O)/C=C/C(C)=C\C(=O)O (stereo not drawn) | 0.211% (inactive)
COS(C)(=O)=O | 0.988% (inactive)

Test system: not listed separately
Assay: Cellular Toxicity (caspase-3) Jurkat (AID 655; active = well fitted curve in the direction sought with a large enough effect; an effect the other way counts as inactive or inconclusive;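 note: cells exposed to compound for 16 h at 37 °C before reading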)
Conditions: Jurkat caspase-3 activation, luminescence, DMSO = 0%, tamoxifen = 100%; series mostly up to 92.2 µM; caspase-3 activation: at the top concentration
Summary of the method: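 Jurkat cells (5000/well) in complete medium exposed 16 h at 37 C; caspase-3/7 activity read by Caspase-Glo luminescence after 20 min at room temperature. Normalized to DMSO and 100 uM tamoxifen; AC50 from Hill fits.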

SMILES | caspase-3 activation
Cc1occc(=O)c1O | 0.813% (inactive)
CC1=CC(=O)CC(C)(C)C1(O)/C=C/C(C)=C\C(=O)O (stereo not drawn) | 0.273% (inactive)
COS(C)(=O)=O | -1.52% (inactive)

Test system: not listed separately
Assay: Cellular Toxicity (caspase-3) HUV-EC-C (AID 656; active = well fitted curve in the direction sought with a large enough effect; an effect the other way counts as inactive or inconclusive)
Conditions: HUV-EC-C cells, caspase-3 activation (apoptosis), vehicle = 0, 100 µM tamoxifen = 100%; series mostly up to 92.2 µM; caspase-3 activation: at the top concentration
Summary of the method: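 HUV-EC-C cells (1000/well) in complete medium, compound-treated 16 h at 37 °C; caspase-3/7 activity read by Caspase-Glo 3/7 luminescence. Normalized to DMSO (basal) and 100 uM tamoxifen (100%); AC50 from Hill-equation concentration-response fits.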

SMILES | caspase-3 activation
Cc1occc(=O)c1O | 0.666% (inactive)
CC1=CC(=O)CC(C)(C)C1(O)/C=C/C(C)=C\C(=O)O (stereo not drawn) | 6.88% (inactive)
COS(C)(=O)=O | 8.17% (inactive)

Test system: not listed separately
Assay: Cellular Toxicity (caspase-3) SHSY5Y (AID 657; active = well fitted curve in the direction sought with a large enough effect; an effect the other way counts as inactive or inconclusive)
Conditions: SH-SY5Y caspase-3 activation, DMSO zero, 10 µM staurosporine = 100%; series mostly up to 91.7 µM; caspase-3 activation: at the top concentration
Summary of the method: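 SH-SY5Y human neuroblastoma cells, 1500/well, exposed to compound for 16 hours at 37 °C in complete medium. Caspase-3/7 activity read by Caspase-Glo luminescence after 1 hr at room temperature, normalized to DMSO and 10 uM staurosporine; AC50 from Hill fit.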

SMILES | caspase-3 activation
Cc1occc(=O)c1O | -0.126% (inactive)
CC1=CC(=O)CC(C)(C)C1(O)/C=C/C(C)=C\C(=O)O (stereo not drawn) | -0.537% (inactive)
COS(C)(=O)=O | -0.772% (inactive)

Test system: not listed separately
Assay: Cellular Toxicity (caspase-3) BJ (AID 658; active = well fitted curve in the direction sought with a large enough effect; an effect the other way counts as inactive or inconclusive)
Conditions: BJ fibroblasts, luminescence, normalized: DMSO 0%, staurosporine 100%; series mostly up to 91.7 µM; caspase-3 activation: at the top concentration
Summary of the method: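 Readout: Caspase-Glo 3/7 luminescence increase in BJ cells after 16 hr treatment at 37 °C. Staurosporine and tamoxifen served as positive controls; AC50 values came from Hill modelling of data normalized to DMSO and 10 uM staurosporine.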

SMILES | caspase-3 activation
Cc1occc(=O)c1O | 0.431% (inactive)
CC1=CC(=O)CC(C)(C)C1(O)/C=C/C(C)=C\C(=O)O (stereo not drawn) | 0.14% (inactive)
COS(C)(=O)=O | 0.329% (inactive)

Test system: not listed separately
Assay: Cellular Toxicity (caspase-3) MRC-5 (AID 659; active = well fitted curve in the direction sought with a large enough effect; an effect the other way counts as inactive or inconclusive)
Conditions: MRC-5 cells, luminescence, normalized: DMSO 0%, 10 µM staurosporine 100%; series mostly up to 91.7 µM; caspase-3 activation: at the top concentration
Summary of the method: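 Concentration-dependent caspase 3/7 activation is measured in human normal lung fibroblasts (MRC-5) following 16-hour treatment. AC50 values come from standard Hill-equation modeling of luminescence normalized to DMSO and 10 uM staurosporine.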

SMILES | caspase-3 activation
Cc1occc(=O)c1O | 1.72% (inactive)
